From PubChem BioAssay
Shown are actives, neighbours in structure and some others; about 7.4% of the full set was active somewhere.
NPC1 prom act: NPC1 promoter activation; Huh7 NPC1 promoter luciferase reporter, 24 h; Potency, µM (series often up to 9.22 µM), for the others: top-dose activation, usual class: activators; 320,000 tested, 2.4% active; AID 485313; note: % of control where 0% means no effect; nearly all actives have a fitted effect of over 60% in size
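Compounds in DMSO were transferred onto Huh7 NPC1-luciferase reporter cells pre-incubated 2 h; after 24 h at 37 °C, Amplite reagent was dispensed and luminescence recorded 10 min later.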
FLuc counter: inhibits or activates purified firefly luciferase, miR-21 counter-screen | 360,000 tested, 6.9% active | P08659 | purified FLuc, Km substrates, luminescence inhibition | Potency, µM (titrated, usually from 57.5 µM), for inactives: top-dose activity change, negative = inhibition, usual class: inhibitors;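 note: plate controls were vehicle for no effect and reference inhibitor for full effect; nearly all actives have a fitted effect of over 55% in size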
Target sequence (P08659 whole entry, looked up): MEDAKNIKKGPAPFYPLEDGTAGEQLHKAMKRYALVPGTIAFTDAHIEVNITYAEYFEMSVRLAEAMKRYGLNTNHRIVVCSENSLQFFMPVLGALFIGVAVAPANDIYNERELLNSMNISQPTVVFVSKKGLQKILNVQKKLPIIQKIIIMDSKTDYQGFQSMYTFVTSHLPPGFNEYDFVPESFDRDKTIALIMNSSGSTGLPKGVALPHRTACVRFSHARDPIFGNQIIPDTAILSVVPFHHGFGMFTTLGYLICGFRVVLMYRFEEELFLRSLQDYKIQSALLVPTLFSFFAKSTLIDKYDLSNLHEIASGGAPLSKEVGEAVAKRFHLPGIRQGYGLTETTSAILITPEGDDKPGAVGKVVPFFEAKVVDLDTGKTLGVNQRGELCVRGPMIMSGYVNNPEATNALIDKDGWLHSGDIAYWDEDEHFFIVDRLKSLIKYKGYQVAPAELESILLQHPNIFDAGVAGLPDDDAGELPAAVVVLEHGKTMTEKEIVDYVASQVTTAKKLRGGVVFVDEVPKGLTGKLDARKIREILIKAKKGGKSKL
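Biochemical qHTS of compounds, final roughly 60 µM downward over six points, against 10 nM purified firefly luciferase using Km concentrations of substrates (10 uM D-luciferin, 10 uM ATP) in Tris acetate pH 7.5 buffer; luminescence output.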
ELG1 genotoxic: genotoxicity induction in ELG1-luciferase HEK293T cells. HEK293T ELG1-luciferase reporter, luminescence, 16 h. Potency, µM (series often up to 46 µM), for the others: at the top dose activity change, positive = activation, actives largely listed as activators. 330,000 tested, 1.3% active; note: % of control where 0% means no effect; nearly all actives have a fitted effect of over 60% in size
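Screening used a luciferase reporter fused to human ELG1 in HEK293T cells. Luminescence was read on a CCD plate imager after 16 hr exposure and 30 min ONE-Glo incubation.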
KinaseGlo FLuc: counter-screen: inhibitors of Kinase-Glo firefly luciferase. AID 1379. Q27757. Kinase-Glo luciferase, ATP luminescence, 8 min. 200,000 tested, 0.28% active. Potency, µM (doses to about 38.3 µM), inactives show top-dose activity change, negative = inhibition, actives largely listed as inhibitors; note: % is set by controls: 0 for no effect and ±100 for the full control effect; nearly all actives have a fitted effect of over 60% in size
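Kinase-Glo luciferase light output from ATP and luciferin was measured with 10 uM ATP, within the enzyme's linear range. Buffer: 50 mM imidazole pH 7.2, 50 mM KCl, 7 mM MgCl2, 0.01% Tween 20, 0.05% BSA; luminescence read after 8 min at ambient temperature.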
SMN2 splice up: enhancers of SMN2 splice variant expression. HEK293 SMN2-luciferase splicing reporter, luminescence, 30-36 h. 210,000 tested, 2.8% active. AID 1458. Potency, µM (doses to about 46.1 µM), for the others: at the top dose activity change, positive = activation, actives largely listed as activators; note: % of control where 0% means no effect; nearly all actives have a fitted effect of over 55% in size
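qHTS luciferase splicing reporter: luminescence rises when SMN2 exon 7 is included in transfected HEK293 cells. Compound exposure lasted 30-36 h at 37C, with 4.5 mM final sodium butyrate as control, followed by a ONE-Glo read.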
Rab9 prom act: Rab9 promoter activation; Huh7 Rab9 promoter-luciferase reporter, luminescence, 24 h; Potency, µM (doses to about 9.22 µM), for inactives: at the highest dose activation, negative = inhibition, most hits filed as activators; 320,000 tested, 2.8% active; AID 485297; note: % of control where 0% means no effect; nearly all actives have a fitted effect of over 60% in size
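Huh7 reporter line, Rab9 promoter upstream of luciferase. Compound exposure 24 h at 37 °C in reduced-serum medium with 10% FBS. Read-out: luminescence.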
Starred values were filed as active, the others as inactive; ? = inconclusive; nt = no result shown; [ ] = remark or other dose. Calls come from the whole dose curve; as a rule, active = well fitted curve in the direction sought with a large enough effect; inconclusive = small, poorly fitted or top-dose-only effect, or another doubt; inactive = no such curve, though single readings can be large; an effect the other way counts as inactive or inconclusive. Potency is the fitted concentration of half-maximal effect.

SMILES	NPC1 prom act	FLuc counter	ELG1 genotoxic	KinaseGlo FLuc	SMN2 splice up	Rab9 prom act
CCOc1cc(/C=N/Nc2nc(-c3cccs3)c(NC(C)=O)s2)ccc1O	-1%	27µM*	1%	nt	nt	1%
Cc1ccc(/C=N/NC(=O)CNC(=O)c2cccs2)cc1	2%	15µM*	?	nt	nt	29%
Cc1cccc(-c2noc(-c3cc4ccccc4oc3=O)n2)c1	3.2µM*	1.3µM*	?	-24%	?	2.8µM*
O=C(O)c1ccc(/C=N/NC(=O)c2cc(-c3ccc4c5c(cccc35)CC4)n[nH]2)cc1	-4%	21µM*	-2%	0%	4%	-7%
Cc1cccc(OCC(=O)Nc2cccc(O)c2)c1	-2%	17µM*	10µM*	-2%	13%	0%
O=C(NCc1ccccc1F)C1CCN(c2nn3cc(-c4ccc(F)cc4)nc3s2)CC1	nt	-3%	nt	nt	nt	nt
COc1ccc(C(=O)CCC(=O)Nc2ccc(F)cc2F)cc1	nt	-10%	nt	nt	nt	nt
COc1ccc(/C=N/NC(=O)c2ccc(Br)cc2)c(OC)c1	-3%	15µM*	7%	5%	29%	-2%
COc1ccccc1N1CCN(S(=O)(=O)CCNC(=O)C(c2ccccc2)c2ccccc2)CC1	nt	-3%	nt	nt	nt	nt
COc1ccc(-c2cc(C(=O)N3CCc4ccccc4C3)no2)cc1	1%	17µM*	24%	-4%	2%	-4%
Cc1ccc(-c2noc(-c3ccoc3C)n2)cc1	?	3µM*	15µM*	-19%	?	-6%
CCN(CC)S(=O)(=O)N1CCC(C(=O)NCc2ccc(C)cc2)CC1	0%	-2%	-1%	-2%	3%	6%
N#CC1(c2ccc(NC(=O)c3ccccc3F)cc2)CCCC1	0.63µM*	1.9µM*	1.8µM*	-12%	2.8µM*	0.79µM*
CCc1cccc(NC(=O)COc2cc(=O)n(CC)c3ccccc23)c1	nt	-2%	nt	nt	2%	nt
O=C(OCc1ccccc1)c1ccc2c(c1)-c1ccccc1C2=O	?	?	10µM*	6%	13µM*	?
O=C(Cn1c(=O)nc(-c2ccccc2F)c2cc(Cl)ccc21)Nc1ccccc1C(F)(F)F	nt	0%	nt	nt	nt	nt
CSC1=NC(=O)/C(=C\c2cccc3ccccc23)S1	-16%	7.6µM*	6%	-3%	1%	-6%
CC(=O)Nc1ccc(NC(=O)Cn2cnc3c(cnn3C(C)(C)C)c2=O)cc1	11%	-5%	24%	-3%	-8%	-2%
Cc1ccc(-c2nc3cc(C)ccc3o2)cc1	?	0.17µM*	0.52µM*	?	11µM*	0.63µM*
Cc1ccc(NC(=O)c2oc3ccc(S(=O)(=O)N4CCC5(CC4)OCCO5)cc3c2C)c(C)c1	nt	3%	nt	nt	nt	nt
Cc1ccc(-c2cc(C(=O)NCCc3ccccc3)c3c(-c4ccc(C)cc4)[nH]nc3n2)cc1	nt	-19%	nt	nt	nt	nt
CC1=C(c2ccc(C)cc2)S(=O)(=O)NC1=NCc1cccc(F)c1	nt	-9%	nt	nt	nt	nt
Cc1ccc(-n2nc3c(N4CCCC(C(=O)NCc5ccccc5C)C4)nnc(C)c3c2C)cc1 (stereo not given)	nt	4%	nt	nt	nt	nt
COc1ccc(NC(=O)Cn2c(=O)n(CCCCCC(=O)NCc3ccc4c(c3)OCO4)c(=O)c3sccc32)cc1Cl	nt	-8%	nt	nt	-19%	nt
COC(=O)c1cc(Cl)c(NC(=O)/C=C/c2ccc(Cl)cc2Cl)cc1OC	13%	-20%	?	0%	-7%	0%
SMILES	NPC1 prom act	FLuc counter	ELG1 genotoxic	KinaseGlo FLuc	SMN2 splice up	Rab9 prom act
Cn1c(CNc2ccc(F)cc2)nc2ccccc21	2.2µM*	9.5µM*	16µM*	nt	nt	2.2µM*
COc1cc(Cl)ccc1OCc1cc(C(=O)N2CCCCCCC2)no1	3%	?	3%	nt	nt	11%
COc1ccc(C(=O)N/N=C/c2ccc(SC)cc2)cc1	6%	6.7µM*	-2%	3%	11%	3%
COc1cc(-c2nnc(SCCOc3ccc(Cl)cc3)o2)cc(OC)c1OC	nt	5%	nt	nt	nt	nt
O=c1c2oc3ccccc3c2n(Cc2ccc(Cl)cc2)c(=O)n1Cc1ccco1	nt	-4%	nt	nt	nt	nt
Cn1c(=O)cc(OCCCC(=O)NC2CCCC2)c2ccccc21	-3%	1%	?	0%	16µM*	-2%
O=C(CCC(=O)Nc1ccccc1)N/N=C/c1ccco1	-1%	3%	1%	8%	-21%	3%
Cc1occc1C(=O)N/N=C/c1cccc2ccccc12	?	5.4µM*	7.3µM*	nt	nt	2.2µM*
O=C(Nc1nc2ccsc2c(=O)s1)C1CCC1	?	19µM*	?	nt	nt	?
COc1ccccc1N1CCN(C(=O)COc2ccc(C)cc2Br)CC1	2%	-2%	2%	-2%	1%	-1%
CCCS(=O)(=O)c1c(S(=O)(=O)CCC)c2cc(C(C)(C)C)ccn2c1C(=O)c1ccccc1	nt	-16%	nt	nt	-14%	nt
Cc1cc(Cl)ccc1NC(=O)CN1C(=O)COc2ccc(S(=O)(=O)Nc3ccccc3)cc21	nt	-2%	nt	nt	nt	nt
NC(=O)COC(=O)c1cc(-c2ccco2)nc2ccccc12	-3%	?	-1%	nt	nt	0%
Cc1ccc(S(=O)(=O)c2cc3cc(C(=O)Nc4ccc(C)cc4C)ccc3oc2=O)cc1	nt	-2%	nt	nt	10%	nt
CNc1ccc(/C=C/C(=O)c2ccc(C)cc2)cc1[N+](=O)[O-]	5%	?	?	2%	1%	-1%
CC(C)C(=O)Nc1cccc(-c2nc3ncccc3o2)c1	-8%	-21%	5%	nt	nt	21%
Cc1ccc(C2=Nc3ccccc3N=C(C(Cl)Cl)C2)cc1	3.2µM*	9.5µM*	?	?	-67%	3.2µM*
COc1ccc(-c2cc(-c3c(O)c(OC)c4occc4c3OC)[nH]n2)cc1OC	3%	17µM*	-5%	-3%	-12%	11%
CC(=O)NCCOc1ccc2oc3ccccc3c2c1	nt	17µM*	nt	2%	5%	nt
COC(=O)c1ccc(NC(=O)c2ccc3nccnc3c2)cc1	2%	?	-7%	nt	nt	2%
Cc1ccc(C(=O)N/N=C/c2ccc(-c3cccc(Cl)c3)o2)cn1	-6%	?	-6%	nt	nt	-1%
O=C(O)CCC(=O)Nc1ccc(N=Nc2ccccc2)cc1	12%	11µM*	10%	0%	10%	16%
CCOC(=O)c1cnc2ccccc2c1Nc1ccc(C(=O)O)cc1	-1%	?	4%	2%	11%	1%
COc1ccccc1NC(=O)Nc1ccc(Br)cn1	8%	2%	4%	-2%	5%	17%
